KCNQ2 pot: potentiators of rat KCNQ2 potassium channel; Potassium voltage-gated channel subfamily KQT member 2 (Rattus norvegicus), O88943; CHO-K1 KCNQ2, FluxOR thallium flux fluorescence; active compounds read high; B-score at 10 µM; actives 0.54% (n = 310,000);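 active = fluorescence ratio B-score at least 3 SD of library B-scores, with initial fluorescence B-score within 3 of them, cut at about 5.3 in these data; same plate scores as AID 2156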;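 note: B-score of peak minus minimum over baseline fluorescence ratio after K+ and Tl+ stimulus; positive B-score means potentiation of KCNQ2 with more thallium influx and brighter signal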
Target sequence (O88943 whole entry, looked up): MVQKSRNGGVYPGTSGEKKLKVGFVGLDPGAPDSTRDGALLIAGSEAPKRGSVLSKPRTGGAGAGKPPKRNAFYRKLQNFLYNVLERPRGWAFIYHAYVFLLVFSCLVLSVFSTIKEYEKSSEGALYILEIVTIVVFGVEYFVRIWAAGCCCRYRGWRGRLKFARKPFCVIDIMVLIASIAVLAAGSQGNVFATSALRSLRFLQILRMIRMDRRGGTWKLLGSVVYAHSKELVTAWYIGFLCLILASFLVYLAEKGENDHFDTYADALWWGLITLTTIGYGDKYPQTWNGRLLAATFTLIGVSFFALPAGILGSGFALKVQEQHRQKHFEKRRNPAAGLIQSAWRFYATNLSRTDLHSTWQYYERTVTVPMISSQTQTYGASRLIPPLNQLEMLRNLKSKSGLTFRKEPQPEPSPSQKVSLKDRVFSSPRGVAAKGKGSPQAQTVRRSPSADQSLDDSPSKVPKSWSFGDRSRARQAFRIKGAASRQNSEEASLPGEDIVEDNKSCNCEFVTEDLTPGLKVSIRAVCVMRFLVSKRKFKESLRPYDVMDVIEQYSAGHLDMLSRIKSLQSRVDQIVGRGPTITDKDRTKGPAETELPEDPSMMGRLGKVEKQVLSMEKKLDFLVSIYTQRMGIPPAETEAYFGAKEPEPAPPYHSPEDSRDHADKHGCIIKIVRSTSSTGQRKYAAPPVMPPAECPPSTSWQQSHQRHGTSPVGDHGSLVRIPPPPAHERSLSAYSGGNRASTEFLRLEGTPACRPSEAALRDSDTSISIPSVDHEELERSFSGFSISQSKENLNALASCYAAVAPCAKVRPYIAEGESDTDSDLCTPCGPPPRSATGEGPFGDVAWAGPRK
KCNQ2 block: rat KCNQ2 potassium channel inhibitors, primary screen, cell-based, CHO-K1, FluxOR thallium flux, B-score; 20 min; active compounds read low; B-score at 10 µM; actives 1.1% (n = 310,000); AID 2156, 2009;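 active = fluorescence ratio B-score at most minus 3 library SDs, with starting brightness B-score within 2 library SDs, cut at about -5.5 in these data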
An asterisk follows results filed as active. A selection: hits, their analogues and other compounds. The true share with any hit is near 1.6%.

Screening CCOc1ccc(-c2cc(C)[n+](CCO)c(-c3ccc(OCC)cc3)c2)cc1 returned KCNQ2 pot 0.49 and KCNQ2 block inactive.
O=C(Nc1ccc(F)cc1)c1c(O)c2c(n(Cc3ccccc3)c1=O)CCCC2 was read as KCNQ2 block inactive.
O=C1NC(=O)C2(Cc3ccccc3N3CCCC32)C(=O)N1Cc1ccccc1 (centres undefined) was read as KCNQ2 block inactive.
C=C(CO)CC1CC(O)[C@]2(C)OC3CC4OC5C[C@]6(C)O[C@]7(C)CCC8OC9C[C@]%10(C)OC%11C(C)=CC(=O)OC%11CC%10OC9C[C@@H](C)C8OC7CC6O[C@]5(C)C/C=C\C4OC3CC2O1 (some centres undefined) was read as KCNQ2 pot 0.1 and KCNQ2 block inactive.
For O=C(c1cccnc1)C1CCCN(Cc2nc(-c3cnccn3)no2)C1 (centres undefined) the results were KCNQ2 pot 0.09 and KCNQ2 block inactive.
Screening COc1ccc(OC)c(NP(=O)(Oc2ccccc2)Oc2ccccc2)c1 returned KCNQ2 pot 0.02 and KCNQ2 block inactive.
Screening O=C1/C(=C\c2ccc(Cl)c(Cl)c2)N2CCC1CC2 returned KCNQ2 block inactive.
`CSc1ncc(CN2CCCC(C(=O)c3cccc(Cl)c3)C2)cn1` (centres undefined) gave KCNQ2 pot 1 and KCNQ2 block inactive.
CN(C)c1ccc(/C=C/C=C/c2sc3ccccc3[n+]2C)cc1 was read as KCNQ2 pot 0.07 and KCNQ2 block inactive.
For Cc1ccc(-n2nc(C)c3c2NC(=O)CSC3c2ccc3c(c2)OCO3)cc1 (centres undefined) the results were KCNQ2 pot -5.6 and KCNQ2 block -5.6*.
O=C1NC(=O)[C@]2(Cc3ccccc3N3CCN(c4ccccc4)CC32)C(=O)N1Cc1ccccc1 (some centres undefined) was read as KCNQ2 pot -5.7 and KCNQ2 block -5.7*.
Cc1cccc(OP(=O)(Oc2ccccc2)OC(c2ccccc2)C(F)(F)F)c1 (centres undefined) was read as KCNQ2 pot -6.5 and KCNQ2 block -6.5*.
CCN(CC)c1ccc(CC2C(=O)N(C)C(=O)N(C)C2=O)cc1 was read as KCNQ2 block inactive.
For O=C(Nc1cccnc1)c1c(O)c2c(n(Cc3ccccc3)c1=O)CCCC2 the results were KCNQ2 pot -5.8 and KCNQ2 block -5.8*.
O=C1NC(=O)N(c2ccccc2)C(=O)/C1=C/c1coc2ccc(O)cc2c1=O was read as KCNQ2 pot -7.1 and KCNQ2 block -7.1*.
For Clc1ccc(COC(Cn2ccnc2)c2ccc(Cl)cc2Cl)cc1 (centres undefined) the results were KCNQ2 pot -8.3 and KCNQ2 block -8.3*.
Screening COc1ccc(OC)c(NP(=O)(Oc2ccc(Cl)cc2)Oc2ccc(Cl)cc2)c1 returned KCNQ2 pot -6.1 and KCNQ2 block -6.1*.
CC(=O)c1ccc(-c2ccccc2)cc1 was read as KCNQ2 pot 0.72 and KCNQ2 block inactive.
Screening Fc1ccc(C2=CCN(C(c3ccc(Cl)cc3)c3nnnn3Cc3ccccc3)CC2)cc1 (centres undefined) returned KCNQ2 block inactive.
For CCCC1(CCC)C(=O)NC(=Nc2ccccc2)NC1=O the results were KCNQ2 pot 1.3 and KCNQ2 block inactive.
Screening CN1C(=O)N(C)C(=O)C2(Cc3cc([N+](=O)[O-])ccc3N(C)C2)C1=O returned KCNQ2 pot 0.75 and KCNQ2 block inactive.
`CCOP(=S)(OCC)Oc1cc(C)oc(=O)c1Cl` gave KCNQ2 block inactive.
Clc1ccc(CO/N=C(\Cn2ccnc2)c2ccc(Cl)cc2Cl)c(Cl)c1 was read as KCNQ2 pot -6 and KCNQ2 block -6*.
CC12CN3CC(C)(CN(C1)C3c1cccs1)C2=O (centres undefined) was read as KCNQ2 pot 0.02 and KCNQ2 block inactive.
Screening CCCCNC(=O)c1c(N)n(CCCOC)c2nc3ccccc3nc12 returned KCNQ2 pot -8.5 and KCNQ2 block -8.5*.
CCCc1nc2ccc(Br)cc2c(=O)n1-c1ccc([N+](=O)[O-])c(C(F)(F)F)c1 was read as KCNQ2 pot -6 and KCNQ2 block -6*.
`Nc1ccccc1-[n+]1c(-c2ccccc2)cc(-c2ccccc2)cc1-c1ccccc1` gave KCNQ2 pot -6.5 and KCNQ2 block -6.5*.
For Cn1cc(C(=O)NCc2ccccc2)c2ccccc21 the results were KCNQ2 block inactive.
`O=C1N(c2ccc(Cl)cc2)C(c2cccnc2)N2CCCN12` (centres undefined) gave KCNQ2 pot 0.02 and KCNQ2 block inactive.
O=C(c1ccc(F)cc1)C(Cc1ccccc1)N1CCCCC1 (centres undefined) was read as KCNQ2 pot 0.07 and KCNQ2 block inactive.
`CC1(C)CC(=O)C(C=NCCN2CCN(C(=O)Cc3ccc(Cl)cc3)CC2)=C(O)C1` gave KCNQ2 block inactive.
`CC12CCC3C(CC=C4CC5(CCC43C)OCCO5)C1CCC2=O` (centres undefined) gave KCNQ2 block inactive.
O=C1NC(=O)[C@]2(Cc3ccccc3N3CCN(c4ccccc4)CC32)C(=O)N1c1ccccc1 (some centres undefined) was read as KCNQ2 pot -6.1 and KCNQ2 block -6.1*.
O=C1NC(=O)C(=Cc2coc3ccc(O)cc3c2=O)C(=O)N1 was read as KCNQ2 pot -5.8 and KCNQ2 block -5.8*.
`CCOc1ccc(C2C(C#N)=C(N)Oc3c2c(=O)oc2ccccc32)cc1` (centres undefined) gave KCNQ2 block inactive.
Screening Cc1ccc(OCC(=O)N2CCN(C3CCC(c4ccccc4)CC3)CC2)cc1 (centres undefined) returned KCNQ2 pot -6.2 and KCNQ2 block -6.2*.
Screening CC[n+]1c(/C=C/C=C/c2ccc(N(C)C)cc2)sc2ccccc21 returned KCNQ2 pot -7.9 and KCNQ2 block -7.9*.
For COc1ccc(-n2c(/C=C/c3ccc4c(c3)OCO4)nc3ccccc3c2=O)cc1 the results were KCNQ2 block inactive.
CN1C(=O)N(C)C(=O)C(CCc2ccncc2)(CCc2ccncc2)C1=O was read as KCNQ2 block inactive.
O=[N+]([O-])c1cc(Cl)c(O)c(-[n+]2c(-c3ccccc3)cc(-c3ccccc3)cc2-c2ccccc2)c1 was read as KCNQ2 block inactive.
Screening CC1(C)C(=O)C=C[C@]2(C)[C@H]3CC[C@@]4(C)[C@H](c5ccoc5)OC(=O)[C@H]5O[C@]54[C@]3(C)[C@H](O)C[C@@H]12 returned KCNQ2 block inactive.
For O=c1[nH]c(=O)n(Cc2ccco2)c(O)c1C=NC1CC1 the results were KCNQ2 block inactive.
For CCc1nc2ccc(Br)cc2c(=O)n1-c1ccccc1C(F)(F)F the results were KCNQ2 block inactive.
COC(=O)[C@@H](N)CCCN=C(N)N[N+](=O)[O-] was read as KCNQ2 pot -6.4 and KCNQ2 block -6.4*.
Screening COc1ccc(C(=O)C2CCCN(C3CSCCSC3)C2)cc1OC (centres undefined) returned KCNQ2 pot 0.03 and KCNQ2 block inactive.
O=C(c1ccc2c3c(cccc13)CC2)C1CCCN(Cc2ncc[nH]2)C1 (centres undefined) was read as KCNQ2 block inactive.
Cc1ccc2[nH]c(C)c(CCNCc3ccco3)c2c1 was read as KCNQ2 pot 0.72 and KCNQ2 block inactive.
Screening CC(NCc1cccc(Cl)c1Cl)C(O)c1ccccc1 (centres undefined) returned KCNQ2 block inactive.
O=C(O)c1ccc(-[n+]2c(-c3ccccc3)cc(-c3ccccc3)cc2-c2ccccc2)cc1 was read as KCNQ2 pot 1.9 and KCNQ2 block inactive.
Screening c1ccc(C(OCCN2CCNCC2)c2ccccc2)cc1 returned KCNQ2 pot 0.82 and KCNQ2 block inactive.
`CC(C)(C#CC(=O)O)OOC(c1ccccc1)(c1ccccc1)c1ccccc1` gave KCNQ2 pot -11 and KCNQ2 block -11*.

Screening data deposited in PubChem BioAssay by Johns Hopkins Ion Channel Center.
